Unmarked numbers belong to inactive results. The rule behind the calls is not given here.
Test system: Potassium Channel [KATP]
Experiment: off-target receptor, channel and CYP panel, profiling panel, selectivity assay for S1P3 agonist project, biochemical, Ricerca HitProfilingScreen, CYP450 (AID 540351)
Conditions: Ricerca receptor/enzyme binding panel plus CYP450, at 30 µM, stronger effect = higher value

With `O=C(c1cc(C2CC2)on1)N(C1CCCCC1)C1CCCCC1` the inhibition was 16%.
